In PubChem BioAssay (NCATS):
Results filed as inconclusive are left out. Values without a mark were called inactive. The source made the active and inactive calls. Calls follow the shape of the dose curve; as a rule, active = well fitted curve in the direction sought with a large enough effect; inconclusive = small, poorly fitted or top-dose-only effect, or another doubt; inactive = no such curve, though single readings can be large or run the other way.

Assay: Cytometric Cell-Based qHTS for Inhibitors of the mTORC1 Signaling Pathway in MEF (Tsc2-/-, p53-/-) Cells (AID 2660);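 also: Tsc2 and p53 null MEFs carrying empty vector with compound for 24 h; percent of cells above a phospho-rpS6 to PI ratio cutoff in each well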
Settings: mTORC1 pathway cytometry; series mostly up to 38.3 µM; activity change, negative = inhibition: at the top concentration
Description: NIH Molecular Libraries Probe Production Centers Network [MLPCN]
NIH Chemical Genomics Center [NCGC]
Assay Submitter (PI): Blenis, John; Hoffman, Greg; Harvard University
NCGC Assay Overview: The mammalian target of rapamycin (mTOR) is an intracellular serine/threonine kinase Aberrant regulation of mTOR signaling plays a causative role in a number of human diseases, including cancer, benign tumors such as lymphangioleiomyomatosis (LAM) and Tuberous Sclerosis Complex (TSC), and metabolic diseases such as diabetes and obesity. This project aims to identify inhibitors of ribosomal protein S6 (rpS6) phosphorylation. The phosphorylation of rpS6 is a key event downstream of mTOR activation. The assay uses a phospho-specific antibody of phospho-rpS6 to detect inhibitors of mTOR activation. Mutations in the Tsc1 and Tsc2 genes are the underlying genetic lesions responsible for TSC, causing constitutive activation of the mTORC1 pathway and leading to profound effects on cell metabolism. Aberrant metabolism in cancer has recently received significant attention as a target to develop therapeutic agents in the treatment of cancer.1 As Tsc2-/- cells have lost the ability to respond to energy and growth factor deprivation, these cells are unable to properly down regulate cellular biosynthetic processes in response to metabolic stress, and are thus extremely sensitive to glucose deprivation-induced death.2 A central goal of this project is to explore the unique cell survival and metabolic properties of cells with Tsc1 or Tsc2 by screening for compounds that selectively target the Tsc2-/- MEFs by screening both Tsc2-/- and WT MEF cell lines. We hope to better understand these aspects of TSC physiology in order to exploit them for therapeutic benefit.
NCGC Acumen Assay Protocol Summary:
For quantitative high throughput analysis of mTORC1 signaling, we developed a cell-based assay for immuno-fluorescence based detection of rpS6 phosphorylation on the Acumen Explorer that will be used a platform for the primary small molecule screen. Mouse embryonic fibroblasts (MEFs) are cultured in 1536-well plates using DMEM + 10% FBS. Twenty-four hrs after plating, test compounds (solubilized in DMSO) are delivered and incubated with the cells for 24 hrs at 37 degree Celsius. Following the incubation, media with compound is aspirated and the cells are fixed in 4% paraformaldehyde (PFA) containing PBS + 0.2% TX-100. Next, PFA is aspirated, cells are washed two times with PBS plus 0.2% TX-100 and the cells are blocked for 1 hr at room temperature (blocking buffer: LiCOR Blocking Buffer plus 0.2% TX-100). This is followed by aspiration and staining with Alexa-488 conjugated-phospho-rpS6 Ser235/236 antibody for 2 hours at room temperature (Cell Signaling Technology # 4803, 1:50 dilution in blocking buffer). Cells are washed two times with PBS plus 0.2% TX-100, and stained with 10 uM propidium iodide (PI) for 20-25 minutes for cell number measurement (1:500 dilution of Hoescht staining is also added for IN Cell imaging). The plates are scanned on the Acumen Explorer laser scanning instrument (TTP Labtech) using the 488nm laser for simultaneous excitation of the Alexa-488 and PI. The fluorescence emission from the Alexa-488 conjugated rpS6 phospho-235/236 antibody staining is selected using a […] band pass filter. Fluorescence emission from the PI stain is selected using a 575-640 nm band pass filter. The normalized phospho-S6 staining is calculated as the ratio of the integrated Alexa 488 intensity divided by the integrated PI intensity for the single concentration rapamycin control (7.5 nM) and DMSO columns. […] Inhibition of the pathway is defined based on the normalized phospho-S6 intensity in rapamycin treated cells. […]

Row | Structure (SMILES) | activity change, negative = inhibition [%] | outcome
1 | Cc1ncsc1CCCl | 8.4 | 
2 | O=P1(N(CCCl)CCCl)NCCCO1 (stereo not given) | -5.68 | 
3 | O=C(CCCN1CCC2(CC1)C(=O)NCN2c1ccccc1)c1ccc(F)cc1 | 7.16 | 
4 | CC(C)c1cccc(C(C)C)c1O | 5.41 | 
5 | CCC1(c2ccc(N)cc2)CCC(=O)NC1=O (stereo not given) | -1.29 | 
6 | CCCCC/C=C\C/C=C\C/C=C\C/C=C\CCCC(=O)NCC(=O)O | -0.888 | 
7 | CC(NC(C)(C)C)C(=O)c1cccc(Cl)c1 (stereo not given) | 3.76 | 
8 | NCCc1ccc(O)cc1 | -1.66 | 
9 | C=C(C)[C@H]1CN[C@H](C(=O)O)[C@H]1CC(=O)O | -1.62 | 
10 | COc1ccc2c(c1OC)C(=O)O[C@H]2[C@@H]1c2cc3c(cc2CCN1C)OCO3 | 4.05 | 
11 | O=c1[nH]oc2c1CCNC2 | 6.36 | 
12 | CN1C(=O)CCS(=O)(=O)C1c1ccc(Cl)cc1 (stereo not given) | 14.4 | 
13 | CC(C)(C)NCC(O)c1ccccc1Cl (stereo not given) | -0.507 | 
14 | O=C(O)CCCc1ccc(N(CCCl)CCCl)cc1 | 1.84 | 
15 | CC(C)N(CCC(C(N)=O)(c1ccccc1)c1ccccn1)C(C)C (stereo not given) |  | inactive
